Results from PubChem BioAssay AID1671202 (University of Kansas High Throughput Screening Laboratory, 2021).
“And” between values parts separate entries of the source, which are not always exact repeats. Equal entries are not always repeated. Hit rate of the full screen: of about 190,000 compounds, about 6,900 (3.6%) were called active. This excerpt belongs to a sample that is enriched for actives. A number with no mark means an inactive call. No stated cut-off is given here; in the data, active means inhibition above about 50%; inactive means the rest.

target: Huntingtin (Homo sapiens) (UniProt P42858); test: mutant huntingtin-calmodulin interaction inhibitors – biochemical, AlphaScreen, primary screen (AID 1671202); details: AlphaScreen His-mHTT/GST-CaM binding, luminescence; at 15 µM, hits give high values;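 further: 0% = both proteins with DMSO and 100% = one protein alone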
Sequence (P42858 whole entry, looked up, stated change not applied): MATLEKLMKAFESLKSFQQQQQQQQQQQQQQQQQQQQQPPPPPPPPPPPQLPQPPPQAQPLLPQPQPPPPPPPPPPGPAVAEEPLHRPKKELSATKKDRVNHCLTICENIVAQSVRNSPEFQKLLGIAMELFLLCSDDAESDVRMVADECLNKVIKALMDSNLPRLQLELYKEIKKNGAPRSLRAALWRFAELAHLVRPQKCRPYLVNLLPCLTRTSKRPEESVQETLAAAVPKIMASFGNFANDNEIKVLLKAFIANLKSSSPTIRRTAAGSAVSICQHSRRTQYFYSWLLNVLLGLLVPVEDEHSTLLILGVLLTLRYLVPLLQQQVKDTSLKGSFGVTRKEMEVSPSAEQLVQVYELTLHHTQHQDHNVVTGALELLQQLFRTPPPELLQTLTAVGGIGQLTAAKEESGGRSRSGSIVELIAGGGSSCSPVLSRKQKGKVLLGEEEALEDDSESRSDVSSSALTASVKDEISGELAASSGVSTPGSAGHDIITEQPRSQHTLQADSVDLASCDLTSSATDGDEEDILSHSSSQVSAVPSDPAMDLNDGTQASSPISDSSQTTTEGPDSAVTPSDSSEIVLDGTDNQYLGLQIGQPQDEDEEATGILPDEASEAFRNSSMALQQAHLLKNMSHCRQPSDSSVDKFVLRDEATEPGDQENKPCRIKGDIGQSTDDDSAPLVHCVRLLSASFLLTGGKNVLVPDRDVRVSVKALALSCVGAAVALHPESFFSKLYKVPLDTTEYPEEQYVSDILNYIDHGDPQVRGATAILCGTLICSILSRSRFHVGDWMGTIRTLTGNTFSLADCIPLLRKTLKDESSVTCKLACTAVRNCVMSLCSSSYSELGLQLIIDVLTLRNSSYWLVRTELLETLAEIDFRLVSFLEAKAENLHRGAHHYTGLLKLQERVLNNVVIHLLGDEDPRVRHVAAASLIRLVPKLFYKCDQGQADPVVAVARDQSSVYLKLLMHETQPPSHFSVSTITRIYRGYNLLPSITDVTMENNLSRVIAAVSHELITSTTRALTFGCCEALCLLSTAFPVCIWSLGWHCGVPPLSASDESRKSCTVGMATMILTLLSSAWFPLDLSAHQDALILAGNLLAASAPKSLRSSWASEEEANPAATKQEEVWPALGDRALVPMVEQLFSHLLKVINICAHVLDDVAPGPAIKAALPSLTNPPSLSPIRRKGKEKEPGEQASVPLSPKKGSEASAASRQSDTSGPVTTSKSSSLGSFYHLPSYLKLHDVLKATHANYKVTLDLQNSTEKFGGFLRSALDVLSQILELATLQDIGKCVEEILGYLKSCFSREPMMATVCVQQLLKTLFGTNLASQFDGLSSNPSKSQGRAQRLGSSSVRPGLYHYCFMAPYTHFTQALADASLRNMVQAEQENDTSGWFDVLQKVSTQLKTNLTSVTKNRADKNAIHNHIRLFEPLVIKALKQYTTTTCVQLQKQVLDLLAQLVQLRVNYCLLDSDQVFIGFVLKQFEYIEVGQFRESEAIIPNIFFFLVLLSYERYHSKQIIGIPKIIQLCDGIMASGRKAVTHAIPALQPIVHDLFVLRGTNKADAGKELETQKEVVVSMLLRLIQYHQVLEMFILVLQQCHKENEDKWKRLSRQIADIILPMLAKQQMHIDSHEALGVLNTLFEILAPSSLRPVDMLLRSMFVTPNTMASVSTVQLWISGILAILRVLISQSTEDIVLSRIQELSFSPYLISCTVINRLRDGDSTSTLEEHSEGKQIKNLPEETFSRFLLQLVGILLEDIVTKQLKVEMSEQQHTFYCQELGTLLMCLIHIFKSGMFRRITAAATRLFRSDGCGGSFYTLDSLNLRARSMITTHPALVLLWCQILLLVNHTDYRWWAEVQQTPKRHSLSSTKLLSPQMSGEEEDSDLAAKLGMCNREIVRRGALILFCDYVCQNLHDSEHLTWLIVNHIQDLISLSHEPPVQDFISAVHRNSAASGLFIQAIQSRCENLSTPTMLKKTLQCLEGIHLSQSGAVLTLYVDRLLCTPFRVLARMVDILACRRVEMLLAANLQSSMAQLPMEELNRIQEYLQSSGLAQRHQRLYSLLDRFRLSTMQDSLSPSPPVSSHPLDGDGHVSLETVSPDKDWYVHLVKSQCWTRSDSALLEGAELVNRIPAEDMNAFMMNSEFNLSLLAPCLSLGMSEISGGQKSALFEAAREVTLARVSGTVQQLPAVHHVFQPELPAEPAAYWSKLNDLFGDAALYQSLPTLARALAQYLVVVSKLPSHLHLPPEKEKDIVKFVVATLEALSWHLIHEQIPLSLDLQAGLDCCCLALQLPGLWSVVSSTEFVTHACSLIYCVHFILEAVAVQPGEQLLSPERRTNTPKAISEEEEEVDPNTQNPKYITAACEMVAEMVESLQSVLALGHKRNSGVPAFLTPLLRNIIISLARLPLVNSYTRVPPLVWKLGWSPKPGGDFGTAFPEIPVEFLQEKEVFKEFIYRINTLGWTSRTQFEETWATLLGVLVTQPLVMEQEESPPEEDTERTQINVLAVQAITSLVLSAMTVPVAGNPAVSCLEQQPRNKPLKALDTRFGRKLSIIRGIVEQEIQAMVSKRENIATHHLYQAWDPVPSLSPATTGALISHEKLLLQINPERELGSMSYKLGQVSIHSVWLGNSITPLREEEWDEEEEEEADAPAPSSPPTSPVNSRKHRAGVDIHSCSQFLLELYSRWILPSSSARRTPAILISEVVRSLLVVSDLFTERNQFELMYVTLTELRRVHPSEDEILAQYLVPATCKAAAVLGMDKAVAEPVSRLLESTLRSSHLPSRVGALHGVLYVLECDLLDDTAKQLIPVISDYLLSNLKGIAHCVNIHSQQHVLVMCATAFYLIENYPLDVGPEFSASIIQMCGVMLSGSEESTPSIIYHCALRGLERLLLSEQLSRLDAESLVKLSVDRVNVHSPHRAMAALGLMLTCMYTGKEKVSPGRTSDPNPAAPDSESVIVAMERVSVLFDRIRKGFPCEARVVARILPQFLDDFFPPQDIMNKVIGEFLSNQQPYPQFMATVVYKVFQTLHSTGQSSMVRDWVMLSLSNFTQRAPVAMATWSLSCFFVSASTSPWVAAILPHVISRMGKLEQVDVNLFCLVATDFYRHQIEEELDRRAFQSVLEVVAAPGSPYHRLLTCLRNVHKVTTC

| Compound | inhibition |
| --- | --- |
| Cc1ccc(-c2nc3s/c(=C\c4ccccc4)c(=O)n3n2)cc1 | 7% |
| O=C(c1cccc(Cl)c1)N1CCN(Cc2ccccc2)CC1 | 4.6% |
| COc1ccc(-c2csc(/C(C#N)=C/Nc3cccc([N+](=O)[O-])c3)n2)cc1 | -1% |
| O=C(c1ccco1)N1CCN(c2ncnc3sc(-c4ccccc4)cc23)CC1 | 54.6% (active) |
| O=C1CCCC2=C1C(c1cccc([N+](=O)[O-])c1)C1C(=O)c3ccccc3C1=N2 (stereo not given) | 10% |
| O=C1CC[C@@]23CCCN2C(=O)CCC[C@H]3[C@H]1Cc1ccccc1 | 1.2% |
| CC(C)c1nc2c(NC(=O)C3CC3)cccn2n1 | -7.5% |
| COc1ccc2oc(=O)c(-c3csc(Nc4cccc(C(C)=O)c4)n3)cc2c1 | 2% |
| O=c1[nH]c(-c2ccccc2)cn1-c1cccc(C(F)(F)F)c1 | 12% |
| Cc1ccc2c(c1)CCN1C(=O)CN(S(=O)(=O)c3cccc(Cl)c3C)CC21 (stereo not given) | 61.2% (active) |
| Cc1ccc(Nc2nc(-c3ccc(O)cc3O)cs2)nc1 | 100% (active) |
| Cc1ccc(F)cc1NC(=O)CSc1nnc(-c2ccco2)c(-c2ccco2)n1 | 86% (active) |
| C=CCn1c(-c2ccc(Cl)cc2)csc1=Nc1c(C)n(C)n(-c2ccccc2)c1=O | 66% (active) |
| COc1cccc2cc(C(=O)NCCn3ccnc3C)oc12 | -8.3% |
| COCCN=C1Nc2ccccc2NC12CCCN(C(=O)Nc1cccc(OC)c1)C2 (stereo not given) | 99.8% (active) |
| CCNC(=O)c1cccc(N2CCNC(c3ccccc3)C2)n1 (stereo not given) | 2.6% |
| COc1cc(C=C2SC(=S)N(c3ccc(O)cc3)C2=O)ccc1O | 58.5% (active) |
| O=C(Nc1ccc(Cl)cc1)c1cc2n(n1)C(C(F)(F)F)CC(c1cccs1)N2 (stereo not given) | -2% |
| Cc1cccc(-n2nc3c(c2NC(=O)c2c(F)cccc2F)CSC3)c1C | 5% |
| CC(=O)NCc1csc(C2CCN(S(=O)(=O)c3ccc(C)cc3C)CC2)n1 | 6.65% |
| CCOc1cc(/C=C2\C(=O)ON=C2C)cc(Br)c1OCc1ccccc1F | 51% (active) |
| Cc1ccccc1CNC(=O)CCC1CCCN(C(=O)Nc2ccccc2F)C1 (stereo not given) | -0.96% |

| Compound | inhibition |
| --- | --- |
| O=S(=O)(c1cccs1)N(c1ccccc1)C(F)F | -18.8% |
| CC(C)C(=O)Nc1ccc(N2CCCN(C(=O)C3CC3)CC2)nc1 | -1% |
| COc1ccc(-c2cc3nc4c(c(=O)n3[nH]2)CN(C(=O)c2ccc(C)nc2)CC4)cc1 | 1.93% |
| O=C(c1cc(-c2ccccc2)n[nH]1)N1CCN(c2ncccn2)CC1 | -17.7% |
| COc1cc(/C=C2\C(C)=C(C#N)c3nc(N)c(C#N)c(C)c32)ccc1O | 60% (active) |
| Cc1ccc(CNC(=O)c2cccc(N3CCNC(c4ccccc4)C3)n2)cc1 (stereo not given) | 57.7% (active) |
| COc1ccc(C=C2Oc3c(ccc(O)c3CN3CCN(C)CC3)C2=O)cc1OC | 6.2% |
| COc1ccc(C(=O)Sc2nc(C)cc(C)n2)cc1 | 98% (active) |
| O=C(CSC1=Nc2ccccc2C2=NC(Cc3ccccc3)C(=O)N12)NC1CCCCC1 (stereo not given) | 39% |
| Clc1cccc(N2CCN(Cc3cccnc3)CC2)c1 | 1% |
| Cc1nn(-c2ccccc2)c(C)c1N1CCN(C(=O)c2cc(-c3ccccc3)n[nH]2)CC1 | 98.9% (active) |
| C=CCn1c(=O)c2cnc(-c3ccc(Cl)cc3)nc2n(C)c1=O | -3.7% |
| CCn1nccc1C(=O)N1CC2CC(NC(=O)c3cccs3)C1C2 (stereo not given) | 1.26% |
| O=[N+]([O-])c1ccc(C=Nc2ccc(N=Cc3ccc([N+](=O)[O-])cc3)cc2)cc1 | 4% |
| CC12C=CC(O1)C1C(=O)N(c3ccc(Cl)c(C(=O)O)c3)C(=O)C12 (stereo not given) | -2% |
| CC(C)C1N=C2c3ccccc3N=C(SCC(=O)c3ccc(O)c(O)c3)N2C1=O (stereo not given) | 20% |
| CC1CN(C(=O)C2(c3ccccc3)CC2)CC1c1nc(-c2cccnc2)no1 (stereo not given) | 29.4% |
| Cc1ccc(N2CCN(C3CCCCCC3)CC2)cc1 | 7.2% |
| OC(COc1ccccc1Br)CN1CCN(Cc2ccccc2)CC1 (stereo not given) | -4% |
| O=C(NCc1ccco1)c1cc2nc(-c3ccc(Cl)cc3)cc(C(F)(F)F)n2n1 | -2% |
| O=C(O)CCCCCNS(=O)(=O)c1cccc(C(F)(F)F)c1 | -2% |
| CC(C)N1C/C(=C\c2ccsc2)C(=O)/C(=C/c2ccsc2)C1 | 45% |

| Compound | inhibition |
| --- | --- |
| Cc1ccccc1Oc1nc(N2CCCC2)nc2c1CN(Cc1ccncc1)CC2 | 17.7% |
| Cc1ccc(C(=O)N2CCC(CCNS(=O)(=O)c3ccccc3F)CC2)cc1 | 39.1% |
| Clc1ccc(-n2ncc3c(N4CCC5(CC4)OCCO5)ncnc32)cc1 | 7% |
| CC(=O)NC1CCN(c2ccccc2C(=O)N(C)C2CCCCC2)CC1 | 11.4% |
| COc1ccc(CN2CCc3nc(N4CCCC4)ncc3C2)cc1OC | 42.3% |
| Cc1ccc(-c2ccc(CN3C(C(C)C)C(=O)N(Cc4cn(CCC5OCCCO5)nn4)CCS3(=O)=O)cc2)cc1 (stereo not given) | 19% |
| O=C1[C@H]2OC[C@H](O2)[C@@H]2[C@H]1[C@H]1C=Cc3ccccc3N1[C@@H]2C(=O)c1ccc(F)cc1 | 91.4% (active) |
| Cc1ccc(NC(=O)CC2COc3ccc(Cl)cc3NC2=O)cc1Cl (stereo not given) | 92.5% (active) |
| COc1ccc([N+](=O)[O-])cc1C1=N/C(=C/c2cccc(F)c2)C(=O)O1 | -5% |
| COc1ccc(C2=N/C(=C/c3ccc4c(c3)OCO4)C(=O)O2)c(Br)c1 | 3% |
| COc1ccc(C=CC(=O)NCCN2CCn3cc(OC)c(=O)cc3C2=O)cc1OC | -2.5% |
| CN1CCC(=O)N([C@H](CO)Cc2ccccc2)CC1 | -6.6% |
| COc1ccccc1C(=O)N1CCc2c(nc3cc(-c4ccccc4Cl)[nH]n3c2=O)C1 | 63.9% (active) |
| CC1CC(=O)Nc2c1c(NC(=O)c1ccc3c(c1)OCO3)nn2C (stereo not given) | -9.4% |
| CC(C)C(=O)N(C)CC(=O)N1N=C(c2ccc(F)cc2)CC1c1ccc(F)cc1 (stereo not given) | 29.5% |
| COc1cccc(N2CCN(C(=O)c3ccc(Cl)cc3Cl)C(C)C2=O)c1 (stereo not given) | 3.4% |
| Cn1nc(COc2ccc(F)cc2)c2c1CCN(C(=O)Nc1ccc(F)cc1F)C2 | -2.73% |
| CC1=NN(c2ccc(Cl)cc2Cl)C(=O)/C1=C/c1ccc(Cl)cc1 | 27% |
| CC(C)c1ccc(N2CC(C(=O)N(C)Cc3ccccc3)CC2=O)cc1 (stereo not given) | 56.5% (active) |
| COc1ccc(C(=O)COc2ccc3c(c2)OC(=Cc2cc(OC)c(OC)c(OC)c2)C3=O)cc1 | 2.6% |
| COc1cc(/C=C2/C(=O)N(c3ccc(C(=O)O)cc3)N=C2C)ccc1O | 13% |
| O=C(C1c2ccccc2Oc2ccccc21)N1CCN(c2ccc([N+](=O)[O-])cc2)CC1 | -2.2% |

| Compound | inhibition |
| --- | --- |
| COc1ccc(-c2nnc(N3CCC(C(=O)NCc4cccc(OC)c4)CC3)o2)cc1 | 21% |
| Clc1ccc(C2=CC(c3ccccc3)n3ncnc3N2)cc1 (stereo not given) | 1% and -2.22% |
| Cc1ccccc1-c1noc(C2CCCN2C(=O)Nc2ccccc2Cl)n1 (stereo not given) | -25.4% |
| Cc1ccccc1NC(=O)CSc1nnc(-c2ccco2)n1C | 1% |
| CN(C(=O)c1ccccn1)C1(C(=O)NC2CCCC2)CCCCC1 | -4% |
| CCC(CC)C(=O)N1CCc2c(c(-c3nnc(-c4ccccc4Cl)o3)nn2C)C1 | 6.42% |
| COc1ccc(Br)cc1S(=O)(=O)NCCCn1ccnc1 | -3.1% |
| Cc1ccc(C(=O)N2CCN(c3ccccc3)CC2)cc1 | 0.5% |
| Cc1cc(O)c2c(=O)c(-c3csc(C)n3)c(C(F)(F)F)oc2c1 | 1% |
| CCOC(=O)N1CCC2(CC1)N=C(c1cc(Cl)ccc1O)CC(c1ccc(C)cc1)N2 (stereo not given) | 6.77% |
| COCOCCn1cc(CN2CCS(=O)(=O)N(Cc3ccc(-c4ccccc4)cc3)C(CC(C)C)C2=O)nn1 (stereo not given) | 60.8% (active) |
| CCOCCCNC(=O)C1(C)CCC(=O)N1c1ccc(F)cc1C (stereo not given) | -2.61% |
| C=CCNCCCOc1ccc(Br)cc1C | 0.1% |
| CC(NC(=O)C1CCN(c2nccn3nc(-c4cccs4)cc23)CC1)c1ccccc1 (stereo not given) | 59.4% (active) |
| CC1=C(C(=O)Nc2ccc(C)cc2C)C(c2ccccc2[N+](=O)[O-])n2ncnc2N1 (stereo not given) | 25% |
| O=C(CSc1cccc2cccnc12)Nc1ccc(Br)cc1 | 3.8% |
| Cc1ccc2[nH]c3c(c2c1)CCCC3O (stereo not given) | 19.3% |
| CNC(=O)C1CCN(Cc2cc3ccccc3n2Cc2ccc(F)cc2)CC1 | 85.1% (active) |
| CCOc1ccc2nc(C(=O)Nc3ccc(Br)cc3)sc2c1 | -2% |
